# Bioassay records as filed in PubChem BioAssay.
# Shown are actives, neighbours in structure and some others; about 1.3% of the full set was active somewhere.
# RAD52 inh – inhibitors of human RAD52 DNA annealing; P43351; inhibition, % at 18.7 µM; 0.46% of 360,000 active; recombinant RAD52 DNA annealing, FRET fluorescence;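 active = every replicate showing at least 50% inhibition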
# Target sequence (P43351 whole entry, looked up): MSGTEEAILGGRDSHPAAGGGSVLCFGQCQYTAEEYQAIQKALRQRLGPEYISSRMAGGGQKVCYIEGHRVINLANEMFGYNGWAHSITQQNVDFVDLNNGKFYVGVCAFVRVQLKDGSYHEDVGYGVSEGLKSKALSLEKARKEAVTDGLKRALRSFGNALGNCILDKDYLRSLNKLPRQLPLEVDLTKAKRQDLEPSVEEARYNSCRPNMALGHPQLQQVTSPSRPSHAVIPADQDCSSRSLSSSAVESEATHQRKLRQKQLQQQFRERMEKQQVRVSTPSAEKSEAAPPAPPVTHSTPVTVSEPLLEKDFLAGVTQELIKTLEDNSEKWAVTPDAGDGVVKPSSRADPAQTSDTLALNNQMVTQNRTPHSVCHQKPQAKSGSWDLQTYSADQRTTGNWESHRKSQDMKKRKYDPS
# UBC13 inh – blocks human UBC13 polyubiquitin chain formation; inhibition, % at 20 µM; 0.47% of 330,000 active; TR-FRET; P61088; in the data active = inhibition above about 45%, passing the limit was not always enough
# Target sequence (P61088 whole entry, looked up): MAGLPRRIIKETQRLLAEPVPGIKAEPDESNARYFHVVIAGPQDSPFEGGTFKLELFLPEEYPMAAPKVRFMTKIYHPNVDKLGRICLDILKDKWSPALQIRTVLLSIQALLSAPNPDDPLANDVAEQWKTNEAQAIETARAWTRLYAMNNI
# FID counter – displaces DNA intercalator in HCV helicase counter-screen | DNA fluorescent intercalator displacement, fluorescence | inhibition, % at 7.9 µM | 0.17% of 290,000 active; in the data active = inhibition above about 37%;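 note: 0% = vehicle and 100% = reference compound; higher means more ethidium bromide displaced from hairpin DNA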
# PREPL inhibitor – inhibitors of human prolyl oligopeptidase-like enzyme PREPL | recombinant PREPL, fluorescence polarization activity-based probe | inhibition, % at 5.96 µM | 0.68% of 320,000 active | AID 2751;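 note: 0% = enzyme with DMSO and 100% = wells lacking enzyme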
# RAD54 inh – blocks human RAD54 Holliday junction branch migration | 0.14% of 360,000 active | FAM/BHQ fluorescence | AID 602329 | inhibition, % at 10.4 µM;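 active = mean normalized replicate activity at least 40 and at least half of replicates scoring 40 or more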;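 note: 0% = median of neutral control wells and 100% = median of positive control wells; inhibitors cause a drop in the FAM fluorescence signal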
# MIN6 prolif – MIN6 beta-cell proliferation induction. MIN6 cells proliferation, ATPlite luminescence, 48 h; cells starved in 0.2% serum; 100% = growth in 10% serum. 0.29% of 330,000 active. proliferation, % at 10 µM. AID 2380;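 active = compounds whose signal lies at least 3.5 SD above the mean of all wells on their plate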;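 note: 0% = DMSO-treated cells in low-serum medium and 100% = 10% serum control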
# PREPL inh cf – human PREPL inhibition, confirmation | shares compounds with PREPL inhibitor | recombinant PREPL, fluorescence polarization activity probe | inhibition, % at 5.96 µM | 67% of 2,000 active | AID 2803;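 note: 0% = protein with DMSO and 100% = wells lacking protein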
# Casp3 counter – counter-screen for UBC13 inhibitors: human caspase-3 inhibition | Recombinant caspase-3, Caspase-Glo 3/7 luminescence, 60 min | inhibition, % at 20 µM | AID 488856 | shares compounds with UBC13 inh | 4% of 1,400 active;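 active = mean inhibition across replicates above about 26%, limit read from the data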;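 note: plate controls were DMSO with caspase-3 for no effect and DMSO wells lacking enzyme for full effect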
# UBC13 conf – confirmation of human UBC13 polyubiquitin inhibitors; inhibition, % at 10 µM; UBC13 polyubiquitination, TR-FRET, biochemical; 68% of 1,400 active; AID 488859; shares compounds with UBC13 inh; in the data active = inhibition above about 45%
# DNA binder FP – binds DNA, flagging false RAD52 inhibitor hits; AC50, µM; shares compounds with RAD52 inh; Salmon sperm DNA/acridine orange FP displacement, DNA binding; 8% of 1,000 active;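 active = fitted half-maximal concentration for signal loss at or below twice the highest dose tested, in every separate run, actives reach about 64 µM in these data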
# * = called active by the depositor; i = inactive; x = not tested or not shown. Cut-off read from the data, not from the text of the source, unless noted: active = inhibition above about 43%; inactive = the rest.
SMILES,RAD52 inh,UBC13 inh,FID counter,PREPL inhibitor,RAD54 inh,MIN6 prolif,PREPL inh cf,Casp3 counter,UBC13 conf,others
CCOC(=O)c1c(NS(=O)(=O)c2ccccc2)n(CCCOC)c2nc3ccccc3nc12,x,-11,-19,46*,x,0,11,x,x,
CN1C[C@H](CNC(=O)OCc2ccccc2)C[C@@H]2c3cccc4c3c(cn4C)C[C@H]21,-118,-8,3,64*,25,-6,61*,x,x,
CCOC(=O)[C@@H]1[C@@H]2NC(=S)N(C)[C@@]1(COCc1ccc(OC)cc1)Oc1ccccc12,22,x,x,x,-4,x,x,x,x,
COC(=O)[C@H]1[C@H](CO)[C@H]2Cn3c(ccc(-c4ccccc4F)c3=O)[C@@H]1N2Cc1ccccc1,1,x,x,x,0,x,x,x,x,
O=C1C(Cc2cnc[nH]2)NC(=S)N1c1ccccc1 (stereo unspecified),-16,86*,-2,x,-4,0,x,2,104*,
CCCC[C@@H](C)C[C@@H](C)C(=O)N(C)[C@@H](CC(C)C)C(=O)N[C@H](C(=O)N(C)[C@H](C(=O)N1C[C@@H](O)C[C@H]1C(=O)N1C(=O)C=C[C@@H]1C)C(C)C)C(C)OC(C)=O (stereo partly specified),x,23,x,50*,-3,-5,48*,x,x,
COC(=O)[C@H]1[C@H](CO)[C@H]2Cn3c(ccc(C4=CCCCC4)c3=O)[C@@H]1N2CC1CCCCC1,-8,x,x,x,x,x,x,x,x,
COc1ccc(-c2nc3ccccc3n2OC(=O)N(C)C)cc1,x,2,-10,7,-1,0,x,x,x,
O=C(Cc1cccnc1)N1CCCCN2[C@H](CO)[C@@H](c3ccc(C#CC4CC4)cc3)[C@H]2C1,13,x,x,x,-8,x,x,x,x,
C=CCn1c(O)c(C(C)=NCCC(c2ccccc2)c2ccccc2)c(=O)[nH]c1=O,x,10,-4,2,x,0,x,x,x,
CC=Cc1ccc2n(c1=O)C[C@@H]1[C@@H](CO)[C@H](C(=O)O)[C@H]2N1S(=O)(=O)c1ccccc1C (mixture of isomers),1,x,x,x,-15,x,x,x,x,
Cc1ccc(N)cc1N,1,0,x,54*,3,-1,4,x,x,
O=C(Cc1cccnc1)N1CCCCN2[C@H](CO)[C@@H](c3ccc(/C=C/c4ccccc4)cc3)[C@@H]2C1,-33,x,x,x,3,x,x,x,x,
CCCCn1c(O)c(C(C)=NCCc2c[nH]c3ccccc23)c(=O)[nH]c1=O,-8,10,-25,44*,x,-2,36,x,x,
COC(=O)[C@@H]1[C@@H](CO)[C@@H]2Cn3c(ccc(-c4ccc(F)cc4)c3=O)[C@H]1N2Cc1ccccc1,-3,x,x,x,1,x,x,x,x,
COC(=O)[C@@H]1[C@@H](CO)[C@@H]2Cn3c(ccc(-c4cccc(F)c4)c3=O)[C@H]1N2Cc1ccncc1,-12,x,x,x,21,x,x,x,x,
COC(=O)[C@H]1[C@H](CO)[C@H]2Cn3c(ccc(C4=CCCC4)c3=O)[C@@H]1N2CC1CCCC1,-25,x,x,x,x,x,x,x,x,
CCCCCCCSc1cc(OC)c(CCN(C)C)cc1OC,x,50*,32,25,x,-5,x,-3,56*,
CN1CC[C@@]2(C)c3cc(O)ccc3N(C)C2O1 (stereo partly specified),x,-97,x,8,-6,-9,x,x,x,
Cc1ccc2c(c1)C1CN(C)CCC1N2C(=O)CCCN1C(=O)c2cccc3cccc(c23)C1=O (stereo unspecified),-6,89*,0,17,11,-3,x,-2,101*,
NC(N)=N/N=C/c1ccc(N(c2ccccc2)c2ccccc2)cc1,89*,107*,25,77*,0,-5,68*,-6,119*,DNA binder FP=i
COC(=O)[C@H]1[C@H](CO)[C@H]2Cn3c(ccc(/C=C/c4ccccc4)c3=O)[C@@H]1N2C(=O)C1CC1,16,x,x,x,1,x,x,x,x,
Clc1ccc(COC(Cn2ccnc2)c2ccc(Cl)cc2Cl)cc1 (stereo unspecified),-3,50*,-1,-14,4,-8,x,3,20,
CCCCCn1c(=O)c(C(=O)Nc2ccccc2S(N)(=O)=O)c(O)c2ccccc21,-12,8,-9,6,x,-5,x,x,x,
Cc1ccc(C(=O)N[C@@H](C)CN2C3=NC[C@H](Cc4ccccc4)N3C[C@H]2Cc2ccc(O)cc2)cc1Br,x,65*,x,-55,x,-9,x,2,65*,
SMILES,RAD52 inh,UBC13 inh,FID counter,PREPL inhibitor,RAD54 inh,MIN6 prolif,PREPL inh cf,Casp3 counter,UBC13 conf,others
C[C@]12CCC3C(CC[C@H]4C[C@@H](O)CC[C@]34C)C1CC[C@@H]2OC(=O)[C@H](N)CCCCN (stereo partly specified),97*,105*,x,9,66*,-6,x,2,106*,DNA binder FP=i
Cc1ccc2c(c1)C1CN(C)CCC1N2C(=O)c1cccnc1Cl (stereo unspecified),3,12,0,5,x,-2,x,x,x,
CNCC(O)c1cc(OCc2ccccc2)c(OCc2ccccc2)cc1F (stereo unspecified),40,53*,x,-2,-20,-9,x,2,39,
COc1ccc2[nH]c(C)c(CCNCc3cn(C)c4ccccc34)c2c1,34,14,x,70*,x,-7,54*,x,x,
C=CCn1c(O)c(C(C)=NCCc2c[nH]c3ccccc23)c(=O)[nH]c1=O,-5,6,-15,49*,x,-1,48*,x,x,
Cc1cccc(S(=O)(=O)N2[C@@H]3Cn4c(ccc(-c5ccncc5)c4=O)[C@H]2[C@@H](C(=O)O)[C@@H]3CO)c1,-26,x,x,x,1,x,x,x,x,
CC1(C)CCCN1CCC(C(N)=O)(c1ccccc1)c1ccccc1,-14,x,x,x,x,x,x,x,x,
Cc1nc2c(=O)n(C)c(=O)nc-2n(C)n1,x,-23,-1,44*,x,-4,51*,x,x,
Cc1ccc(C(=O)N[C@@H](C)CN2C3=NC[C@@H](Cc4ccccc4)N3C[C@H]2Cc2ccc(O)cc2)cc1Br,31,77*,8,-45,x,-9,x,-1,76*,
CCCCn1c(=O)c(C(=O)Nc2ccccc2S(N)(=O)=O)c(O)c2ccccc21,x,53*,-6,4,7,-6,x,-2,15,
C[n+]1c(-c2ccccc2)cc(CCCCc2cc(-c3ccccc3)[n+](C)c(-c3ccccc3)c2)cc1-c1ccccc1,29,33,23,46*,-27,-7,46*,x,x,
Clc1ccc(C(c2ccc(Cl)cc2)n2cc[n+](CC(OCc3ccc(Cl)cc3Cl)c3ccc(Cl)cc3Cl)c2)cc1 (stereo unspecified),31,104*,x,-2,-6,-8,x,-3,106*,
O=C1CNC[C@@H]2[C@H](c3ccc(Br)cc3)[C@@H](CO)N12,8,x,x,x,x,x,x,x,x,
